The results in this text go back to ChEMBL document CHEMBL2218924, “A broad activity screen in support of a chemogenomic map for kinase signalling research and drug discovery” (Biochem J, 2013).

SMILES strings stand for the structures.

For experiment [1], the target named is T1, Testis-specific serine/threonine-protein kinase 1 (Homo sapiens) (UniProt Q9BXA7).
T1 sequence (whole entry): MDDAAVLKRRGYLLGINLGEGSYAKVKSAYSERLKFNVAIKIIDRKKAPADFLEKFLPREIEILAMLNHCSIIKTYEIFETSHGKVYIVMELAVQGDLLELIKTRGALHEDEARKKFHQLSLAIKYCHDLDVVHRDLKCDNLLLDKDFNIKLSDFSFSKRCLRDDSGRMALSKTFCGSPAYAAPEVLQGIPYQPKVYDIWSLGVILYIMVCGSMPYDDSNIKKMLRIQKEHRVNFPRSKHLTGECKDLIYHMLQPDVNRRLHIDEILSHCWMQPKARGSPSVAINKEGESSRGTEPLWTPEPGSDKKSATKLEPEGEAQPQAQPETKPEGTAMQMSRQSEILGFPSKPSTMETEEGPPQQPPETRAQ
To be noted: at 10 µM.

For experiment [2], the target named is Angiopoietin-1 receptor (Homo sapiens) (UniProt Q02763). Conditions: at 10 µM.
Chain of Angiopoietin-1 receptor (Homo sapiens) (Q02763 whole entry): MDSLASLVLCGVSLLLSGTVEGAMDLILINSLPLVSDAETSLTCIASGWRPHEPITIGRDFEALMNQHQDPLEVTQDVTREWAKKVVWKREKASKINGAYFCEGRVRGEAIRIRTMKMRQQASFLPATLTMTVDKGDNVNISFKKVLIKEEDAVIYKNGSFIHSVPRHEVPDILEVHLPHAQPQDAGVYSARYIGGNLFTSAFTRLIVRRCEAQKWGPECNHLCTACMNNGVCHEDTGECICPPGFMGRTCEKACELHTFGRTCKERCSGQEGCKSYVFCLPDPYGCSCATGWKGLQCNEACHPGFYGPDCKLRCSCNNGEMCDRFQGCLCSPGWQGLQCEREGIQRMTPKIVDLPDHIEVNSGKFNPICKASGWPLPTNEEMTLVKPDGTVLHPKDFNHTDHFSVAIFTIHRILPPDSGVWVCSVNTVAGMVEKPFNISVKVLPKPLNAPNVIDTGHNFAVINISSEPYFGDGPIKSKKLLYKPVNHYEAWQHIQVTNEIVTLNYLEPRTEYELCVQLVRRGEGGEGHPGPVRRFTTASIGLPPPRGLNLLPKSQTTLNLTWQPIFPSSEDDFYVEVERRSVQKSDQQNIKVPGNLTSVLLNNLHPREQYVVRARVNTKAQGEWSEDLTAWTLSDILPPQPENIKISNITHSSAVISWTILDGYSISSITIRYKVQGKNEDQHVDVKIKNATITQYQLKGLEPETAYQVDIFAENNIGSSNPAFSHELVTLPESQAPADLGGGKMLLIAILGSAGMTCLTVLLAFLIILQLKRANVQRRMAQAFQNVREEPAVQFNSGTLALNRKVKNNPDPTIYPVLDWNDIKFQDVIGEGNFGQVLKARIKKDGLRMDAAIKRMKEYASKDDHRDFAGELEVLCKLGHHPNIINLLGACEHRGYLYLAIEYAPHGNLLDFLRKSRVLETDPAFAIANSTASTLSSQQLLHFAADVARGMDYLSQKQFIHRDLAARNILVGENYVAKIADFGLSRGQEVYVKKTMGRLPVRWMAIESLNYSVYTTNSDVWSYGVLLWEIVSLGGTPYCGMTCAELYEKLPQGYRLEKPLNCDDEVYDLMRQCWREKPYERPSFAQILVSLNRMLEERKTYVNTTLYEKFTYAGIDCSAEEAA
Experiment [3] has as its target T2, Serine/threonine-protein kinase ULK2 (Homo sapiens) (UniProt Q8IYT8).
T2 sequence (whole entry): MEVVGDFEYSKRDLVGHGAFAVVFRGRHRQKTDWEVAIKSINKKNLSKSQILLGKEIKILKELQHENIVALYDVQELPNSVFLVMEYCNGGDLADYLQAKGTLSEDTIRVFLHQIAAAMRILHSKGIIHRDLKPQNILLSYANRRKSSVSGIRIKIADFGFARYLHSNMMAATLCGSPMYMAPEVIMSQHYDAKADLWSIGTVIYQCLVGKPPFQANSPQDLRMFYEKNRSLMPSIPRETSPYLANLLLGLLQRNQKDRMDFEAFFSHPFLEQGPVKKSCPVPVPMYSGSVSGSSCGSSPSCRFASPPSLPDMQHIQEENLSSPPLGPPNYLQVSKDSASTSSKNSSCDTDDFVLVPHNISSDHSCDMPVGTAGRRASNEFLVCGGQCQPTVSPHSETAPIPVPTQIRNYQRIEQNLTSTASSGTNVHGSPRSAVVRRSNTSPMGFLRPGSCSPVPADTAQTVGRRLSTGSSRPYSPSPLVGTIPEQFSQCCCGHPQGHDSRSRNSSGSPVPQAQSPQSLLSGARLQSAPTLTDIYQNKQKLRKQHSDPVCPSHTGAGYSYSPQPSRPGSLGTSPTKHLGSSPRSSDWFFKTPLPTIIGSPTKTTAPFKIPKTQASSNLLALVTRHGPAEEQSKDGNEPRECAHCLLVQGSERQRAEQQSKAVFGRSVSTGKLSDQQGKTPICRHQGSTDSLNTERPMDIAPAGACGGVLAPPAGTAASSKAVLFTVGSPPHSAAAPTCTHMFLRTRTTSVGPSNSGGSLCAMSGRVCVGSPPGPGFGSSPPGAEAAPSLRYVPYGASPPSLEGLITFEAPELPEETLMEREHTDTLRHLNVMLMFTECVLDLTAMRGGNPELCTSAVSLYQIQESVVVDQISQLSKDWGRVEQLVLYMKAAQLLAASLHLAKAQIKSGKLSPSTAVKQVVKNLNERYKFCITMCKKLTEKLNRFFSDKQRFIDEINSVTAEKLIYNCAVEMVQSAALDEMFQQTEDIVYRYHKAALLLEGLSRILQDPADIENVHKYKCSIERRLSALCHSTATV
Conditions: at 10 µM.

Experiment [4] concerns the target Serine/threonine-protein kinase VRK2 (Homo sapiens) (UniProt Q86Y07). To be noted: at 1 µM.
For experiment [5] the target is unchanged. Conditions: at 10 µM.
Experiment [6] has as its target T3, Testis-specific serine/threonine-protein kinase 2 (Homo sapiens) (UniProt Q96PF2).
T3 sequence (whole entry): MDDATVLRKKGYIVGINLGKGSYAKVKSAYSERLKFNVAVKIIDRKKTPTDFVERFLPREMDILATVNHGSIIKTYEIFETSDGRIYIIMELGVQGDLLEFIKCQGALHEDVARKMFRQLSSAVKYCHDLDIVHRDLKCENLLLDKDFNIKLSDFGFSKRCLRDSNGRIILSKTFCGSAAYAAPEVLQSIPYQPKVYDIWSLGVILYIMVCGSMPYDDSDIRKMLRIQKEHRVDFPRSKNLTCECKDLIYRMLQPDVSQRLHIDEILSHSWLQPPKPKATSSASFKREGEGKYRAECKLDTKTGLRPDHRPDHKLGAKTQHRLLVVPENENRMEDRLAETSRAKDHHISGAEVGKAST
To be noted: at 10 µM.

The target in experiment [7] is T4, Tyrosine-protein kinase Tec (Homo sapiens) (UniProt P42680).
T4 sequence (whole entry): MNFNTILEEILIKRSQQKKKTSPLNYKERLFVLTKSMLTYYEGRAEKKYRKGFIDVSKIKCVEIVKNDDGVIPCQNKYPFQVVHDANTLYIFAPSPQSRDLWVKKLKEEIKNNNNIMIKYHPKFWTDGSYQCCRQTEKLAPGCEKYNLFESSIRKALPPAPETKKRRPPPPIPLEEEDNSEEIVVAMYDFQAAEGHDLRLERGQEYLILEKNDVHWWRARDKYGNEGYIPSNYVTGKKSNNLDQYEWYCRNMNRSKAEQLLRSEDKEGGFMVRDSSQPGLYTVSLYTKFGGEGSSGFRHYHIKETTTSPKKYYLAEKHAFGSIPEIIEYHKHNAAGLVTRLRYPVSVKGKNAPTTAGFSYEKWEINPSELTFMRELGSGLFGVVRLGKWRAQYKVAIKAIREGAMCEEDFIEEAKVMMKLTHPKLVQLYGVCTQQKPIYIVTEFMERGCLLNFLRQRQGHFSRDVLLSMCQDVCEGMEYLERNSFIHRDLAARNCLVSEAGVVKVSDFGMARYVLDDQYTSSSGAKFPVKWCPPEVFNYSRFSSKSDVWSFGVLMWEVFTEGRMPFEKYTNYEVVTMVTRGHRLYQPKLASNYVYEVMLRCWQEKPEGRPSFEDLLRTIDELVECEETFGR
To be noted: at 1 µM.

Experiment [8] addresses T4, Tyrosine-protein kinase Tec (Homo sapiens). Conditions: at 10 µM.
Experiment [9] concerns the target High affinity nerve growth factor receptor (Homo sapiens) (UniProt P04629). Conditions: at 1 µM.
Experiment [10] shares this target. To be noted: at 10 µM.
Experiment [11] has as its target BDNF/NT-3 growth factors receptor (Homo sapiens) (UniProt Q16620). To be noted: at 1 µM.
The target is the same in experiment [12]. To be noted: at 10 µM.
Experiment [13] deals with T5, Tyrosine-protein kinase TXK (Homo sapiens) (UniProt P42681).
T5 sequence (whole entry): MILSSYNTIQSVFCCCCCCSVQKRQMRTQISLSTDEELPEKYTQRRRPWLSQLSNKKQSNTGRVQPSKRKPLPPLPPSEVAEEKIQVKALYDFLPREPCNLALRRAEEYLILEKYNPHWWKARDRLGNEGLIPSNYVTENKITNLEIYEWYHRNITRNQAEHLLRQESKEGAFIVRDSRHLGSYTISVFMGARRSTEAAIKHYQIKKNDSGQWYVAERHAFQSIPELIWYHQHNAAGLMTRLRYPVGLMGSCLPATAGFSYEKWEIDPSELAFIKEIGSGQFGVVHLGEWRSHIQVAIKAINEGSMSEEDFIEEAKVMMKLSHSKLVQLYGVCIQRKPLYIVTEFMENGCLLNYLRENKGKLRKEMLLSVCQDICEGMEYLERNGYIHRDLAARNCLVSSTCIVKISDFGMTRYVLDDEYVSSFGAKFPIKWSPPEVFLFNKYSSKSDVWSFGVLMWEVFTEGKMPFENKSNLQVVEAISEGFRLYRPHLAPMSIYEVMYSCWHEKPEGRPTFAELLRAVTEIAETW
To be noted: at 1 µM.

Experiment [14] has as its target T5, Tyrosine-protein kinase TXK (Homo sapiens). Conditions: at 10 µM.
Experiment [15] has as its target Angiopoietin-1 receptor (Homo sapiens) (UniProt Q02763). To be noted: at 1 µM.
Experiment [16] addresses T6, Serine/threonine-protein kinase ULK3 (Homo sapiens) (UniProt Q6PHR2).
T6 sequence (whole entry): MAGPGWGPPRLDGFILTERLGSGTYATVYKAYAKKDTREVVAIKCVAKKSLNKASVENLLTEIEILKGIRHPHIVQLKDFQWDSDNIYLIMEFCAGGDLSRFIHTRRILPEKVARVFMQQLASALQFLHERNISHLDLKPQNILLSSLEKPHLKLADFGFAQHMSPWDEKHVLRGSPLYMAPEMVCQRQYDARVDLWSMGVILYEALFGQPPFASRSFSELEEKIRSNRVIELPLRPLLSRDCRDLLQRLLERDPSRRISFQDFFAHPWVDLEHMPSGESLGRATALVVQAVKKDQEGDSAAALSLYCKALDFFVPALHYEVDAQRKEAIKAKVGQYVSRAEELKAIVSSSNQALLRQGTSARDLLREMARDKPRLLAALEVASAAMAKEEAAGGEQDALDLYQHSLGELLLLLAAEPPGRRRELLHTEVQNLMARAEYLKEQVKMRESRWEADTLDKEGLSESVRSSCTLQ
Conditions: at 1 µM.

In experiment [17] the target is T6, Serine/threonine-protein kinase ULK3 (Homo sapiens). To be noted: at 10 µM.
Experiment [18] concerns the target Serine/threonine-protein kinase WNK2 (Homo sapiens) (UniProt Q9Y3S1). Conditions: at 1 µM.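 Also: residual WNK2 kinase activity expressed as percent of uninhibited control, assayed in MOPS buffer at pH 7.0 containing EDTA.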
Experiment [19] concerns the target T2, Serine/threonine-protein kinase ULK2 (Homo sapiens). To be noted: at 1 µM.

Chain of Serine/threonine-protein kinase VRK2 (Homo sapiens) (Q86Y07 whole entry): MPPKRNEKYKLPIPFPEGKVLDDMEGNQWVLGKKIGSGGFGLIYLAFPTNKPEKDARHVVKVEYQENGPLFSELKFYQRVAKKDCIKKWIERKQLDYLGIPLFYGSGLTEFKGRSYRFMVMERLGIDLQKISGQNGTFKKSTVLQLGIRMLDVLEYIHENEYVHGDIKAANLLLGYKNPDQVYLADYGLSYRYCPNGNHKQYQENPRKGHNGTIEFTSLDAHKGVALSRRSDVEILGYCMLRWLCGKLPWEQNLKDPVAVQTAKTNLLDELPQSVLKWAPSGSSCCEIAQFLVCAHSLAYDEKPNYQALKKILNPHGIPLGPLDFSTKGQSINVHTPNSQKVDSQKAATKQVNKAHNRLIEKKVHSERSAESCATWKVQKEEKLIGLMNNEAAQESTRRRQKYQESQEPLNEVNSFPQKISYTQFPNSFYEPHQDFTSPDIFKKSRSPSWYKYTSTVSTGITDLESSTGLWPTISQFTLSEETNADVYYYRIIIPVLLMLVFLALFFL
Chain of BDNF/NT-3 growth factors receptor (Homo sapiens) (Q16620 32-822 limits assumed): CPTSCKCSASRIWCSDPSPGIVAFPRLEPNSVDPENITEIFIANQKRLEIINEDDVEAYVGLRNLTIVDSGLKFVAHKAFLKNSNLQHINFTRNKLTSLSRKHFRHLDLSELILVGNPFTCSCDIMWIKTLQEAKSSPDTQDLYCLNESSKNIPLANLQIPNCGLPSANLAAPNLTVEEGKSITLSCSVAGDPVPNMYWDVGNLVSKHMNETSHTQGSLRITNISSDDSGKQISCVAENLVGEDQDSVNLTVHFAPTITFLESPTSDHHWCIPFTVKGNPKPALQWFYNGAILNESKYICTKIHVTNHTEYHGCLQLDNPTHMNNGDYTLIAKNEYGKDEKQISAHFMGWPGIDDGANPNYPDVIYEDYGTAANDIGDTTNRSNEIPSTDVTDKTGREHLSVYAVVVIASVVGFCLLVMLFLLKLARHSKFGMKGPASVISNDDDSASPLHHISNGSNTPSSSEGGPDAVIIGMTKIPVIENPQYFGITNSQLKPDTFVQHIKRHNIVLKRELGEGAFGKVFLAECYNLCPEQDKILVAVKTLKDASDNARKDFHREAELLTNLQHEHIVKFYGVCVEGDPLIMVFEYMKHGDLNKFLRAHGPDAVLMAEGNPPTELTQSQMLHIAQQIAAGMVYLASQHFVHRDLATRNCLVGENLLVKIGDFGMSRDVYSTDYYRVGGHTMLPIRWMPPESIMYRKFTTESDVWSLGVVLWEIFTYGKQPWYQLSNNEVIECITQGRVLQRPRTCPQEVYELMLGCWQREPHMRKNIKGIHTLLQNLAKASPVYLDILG
Chain of High affinity nerve growth factor receptor (Homo sapiens) (P04629 33-796 limits assumed): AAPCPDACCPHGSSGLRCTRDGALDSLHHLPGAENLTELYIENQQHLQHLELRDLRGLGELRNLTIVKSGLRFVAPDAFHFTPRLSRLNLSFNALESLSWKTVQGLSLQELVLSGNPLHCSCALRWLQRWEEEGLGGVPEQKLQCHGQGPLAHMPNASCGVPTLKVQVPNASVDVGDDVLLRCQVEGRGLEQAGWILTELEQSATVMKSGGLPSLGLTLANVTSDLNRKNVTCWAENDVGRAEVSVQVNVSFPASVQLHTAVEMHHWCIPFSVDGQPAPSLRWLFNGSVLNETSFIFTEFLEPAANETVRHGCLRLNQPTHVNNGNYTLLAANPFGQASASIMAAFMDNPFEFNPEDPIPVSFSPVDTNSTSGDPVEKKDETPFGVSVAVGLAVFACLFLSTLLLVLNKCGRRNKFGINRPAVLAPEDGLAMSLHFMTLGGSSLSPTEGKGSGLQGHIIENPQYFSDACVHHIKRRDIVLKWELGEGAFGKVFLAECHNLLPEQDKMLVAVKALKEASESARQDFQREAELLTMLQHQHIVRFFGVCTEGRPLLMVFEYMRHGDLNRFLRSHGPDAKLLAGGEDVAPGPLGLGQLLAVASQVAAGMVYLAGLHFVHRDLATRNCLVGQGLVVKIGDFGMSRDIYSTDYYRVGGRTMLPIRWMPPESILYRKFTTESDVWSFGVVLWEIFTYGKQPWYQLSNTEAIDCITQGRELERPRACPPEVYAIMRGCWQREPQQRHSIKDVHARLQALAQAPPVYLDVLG

Regarding `O=c1c(-c2ccc(F)cc2)c(-c2ccncc2)[nH]n1-c1ccc(Cl)cc1`, the residual activity in [1] is 78%; in [2], 75%; in [3], 102%; in experiment [4] it was 100% (inactive); in experiment [5] it was 99%.

Regarding `NC(=O)c1ccc(-c2nc(-c3ccc4c(c3)OCCO4)c(-c3ccccn3)[nH]2)cc1`, the residual activity in [6] is 63%; in experiment [7], 96%; in [8] it was 91%; in [2], 72%; in [9], 95%; in [10], 82%. Also, the residual activity in experiment [11] is 96%; in experiment [12], 68%; in [13], 90%; in experiment [14] it was 94%; in experiment [4], 118% (inactive); in experiment [5], 98%.

Consider `O=C1NC(=O)C(c2c[nH]c3ccccc23)=C1c1c[nH]c2ccccc12`, for which the residual activity came out at 58% in [9]; 8% in experiment [10]; 29% in experiment [11]; 24% in [12]; 75% in experiment [5].

Take `Nc1nc(Nc2ccc(S(N)(=O)=O)cc2)nn1C(=O)c1c(F)cccc1F`: the residual activity in experiment [6] was determined as 76%; in experiment [7], 82%; in experiment [8], 34%; in experiment [15] it was 36%; in experiment [2], 0%; in [9], 41%. In addition, the residual activity in experiment [10] is 5%; in experiment [11], 54%; in experiment [12], 5%; in experiment [14], 41%; in [3] it was 39%; in experiment [16], 46%. Also, the residual activity in [17] was 9%; in experiment [4], 97% (inactive); in [5], 69%; in experiment [18] it was 96% (inactive).

Turning to `O=C1NC(=O)c2c1c1c3ccccc3[nH]c1n1cncc21`, the residual activity in experiment [6] came out at 85%; in experiment [7], 70%; in experiment [8], 65%; in experiment [15], 98%; in experiment [2], 79%; in experiment [9], 21%. Also, the residual activity amounted to 9% in [10]; 48% in [11]; 20% in experiment [12]; 71% in experiment [13]; 79% in experiment [14]; 103% in experiment [19]. Also, the residual activity in [3] is 86%; in experiment [16], 80%; in experiment [17] it was 70%; in experiment [4], 93% (inactive); in [5], 91%; in experiment [18] it was 82% (inactive).

On to `O=c1cc(N2CCOCC2)oc2c(-c3ccccc3)cccc12`, for which the residual activity in experiment [6] was found to be 68%; in [15], 71%; in experiment [2] it was 64%; in [9] it was 79%; in experiment [10], 71%; in [14], 69%.

As for `Cc1cc(C)c(/C=C2\C(=O)Nc3ccccc32)[nH]1`, the residual activity amounted to 75% in experiment [1]; 100% in experiment [7]; 74% in [15]; 82% in experiment [2]; 1% in experiment [9]; 0% in experiment [10]. Besides, the residual activity in [11] is 40%; in experiment [12], -7%; in experiment [13] it was 103%; in [4], 98% (inactive); in experiment [5], 68%.

In the case of `COc1ccc(COc2ccc(Cc3cnc(N)nc3N)cc2OC)cc1`, the residual activity was 100% in experiment [7]; 81% in experiment [8]; 49% in experiment [9]; 4% in experiment [10]; 55% in experiment [11]; -12% in [12]. Moreover, the residual activity in experiment [14] came out at 68%.

On to `O=C(c1ccccc1)c1ccc(N2CCOCC2)cc1O`, for which the residual activity in experiment [6] amounted to 99%; in experiment [7], 96%; in [8] it was 77%; in experiment [2], 80%; in experiment [9], 76%; in experiment [10], 71%. Moreover, the residual activity was 131% in experiment [11]; 113% in experiment [12]; 82% in experiment [13]; 70% in [14]; 94% in experiment [3]; 92% in experiment [17]. Moreover, the residual activity in experiment [4] is 98% (inactive); in experiment [5], 94%; in experiment [18], 115% (inactive).

Consider `N#Cc1c(NC(=O)c2cccc3ccccc23)sc2c1CCCC2`, for which the residual activity in [7] is 94%; in experiment [8], 69%; in experiment [9] it was 81%; in experiment [10], 87%; in [13], 90%; in experiment [14], 80%.
